Results published in PubChem BioAssay (NCATS).
Results filed as inconclusive are left out. Calls of active or inactive are those of the source. Calls come from the whole dose curve; as a rule, active = well fitted curve in the direction sought with a large enough effect; inconclusive = small, poorly fitted or top-dose-only effect, or another doubt; inactive = no such curve, though single readings can be large; an effect the other way counts as inactive or inconclusive.

Experiments:
[1] = qHTS of pediatric cancer cell lines to identify multiple opportunities for drug repurposing: Primary screen for TC32 cells (AID 1347089); note: nearly all actives have a fitted effect of over 60% in size
In short: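 In the primary qHTS, MIPE compounds were tested at 11 concentrations (0.78 nM to 46 µM) and NPC compounds at 8 (0.59 nM to 46 µM) on TC32 cells for 48 h. CellTiter-Glo luminescence gave viability.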

[2] = qHTS of pediatric cancer cell lines to identify multiple opportunities for drug repurposing: Primary screen for DAOY cells (AID 1347090); note: nearly all actives have a fitted effect of over 55% in size
In short: (§1)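 Eight- or eleven-point concentration series, 48 h treatment at 37 degrees C in growth media; readout CellTiter-Glo luminescence. Potency and efficacy were taken from the concentration-response curves.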

[3] = qHTS of pediatric cancer cell lines to identify multiple opportunities for drug repurposing: Primary screen for SJ-GBM2 cells (AID 1347091)
In short: as §1

[4] = qHTS of pediatric cancer cell lines to identify multiple opportunities for drug repurposing: Primary screen for A673 cells (AID 1347092); note: nearly all actives have a fitted effect of over 45% in size
In short: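 48 h compound exposure, A673, 500-1,000 cells/well, 37 degrees C/5% CO2. MIPE: 11-point, 0.78 nM-46 µM; NPC: 8-point, 0.59 nM-46 µM (final). Readout CellTiter-Glo luminescence after 15 min RT.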

[5] = qHTS of pediatric cancer cell lines to identify multiple opportunities for drug repurposing: Primary screen for BT-37 cells (AID 1347094)
In short: (§2)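 Readout: CellTiter-Glo luminescence, 48 h treatment. Controls DMSO (neutral) and bortezomib 2.3 µM final (positive). Potency and efficacy taken from primary-screen concentration-response curves.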

[6] = qHTS of pediatric cancer cell lines to identify multiple opportunities for drug repurposing: Primary screen for U-2 OS cells (AID 1347096); note: nearly all actives have a fitted effect of over 50% in size
In short: (§3)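 Cells (500-1,000/well) in growth media were settled 5 h at 37 degrees C, then given compounds for 48 h. Viability was read as CellTiter-Glo luminescence. Primary runs used MIPE at 11 points (0.78 nM-46 µM) and NPC at 8 points (0.59 nM-46 µM); follow-ups used 11 points.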

[7] = qHTS of pediatric cancer cell lines to identify multiple opportunities for drug repurposing: Primary screen for Saos-2 cells (AID 1347097); note: nearly all actives have a fitted effect of over 40% in size
In short: as §2

[8] = qHTS of pediatric cancer cell lines to identify multiple opportunities for drug repurposing: Primary screen for LAN-5 cells (AID 1347100)
In short: as §3

[9] = qHTS of pediatric cancer cell lines to identify multiple opportunities for drug repurposing: Primary screen for BT-12 cells (AID 1347101); note: nearly all actives have a fitted effect of over 25% in size
In short: (§4)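 Cells (500-1,000/well) rested 5 h, then received compounds for 48 h; metabolically active cells were measured by CellTiter-Glo luminescence. Final concentrations spanned up to 46 µM (MIPE, 11-point) or 0.59 nM-46 µM (NPC, 8-point) in primary screens, 11-point in follow-ups.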

[10] = qHTS of pediatric cancer cell lines to identify multiple opportunities for drug repurposing: Primary screen for Rh18 cells (AID 1347102); note: nearly all actives have a fitted effect of over 65% in size
In short: as §3

[11] = qHTS of pediatric cancer cell lines to identify multiple opportunities for drug repurposing: Primary screen for RD cells (AID 1347104); note: nearly all actives have a fitted effect of over 55% in size
In short: as §2

[12] = qHTS of pediatric cancer cell lines to identify multiple opportunities for drug repurposing: Primary screen for MG 63 (6-TG R) cells (AID 1347105); note: nearly all actives have a fitted effect of over 50% in size
In short: as §2

[13] = qHTS of pediatric cancer cell lines to identify multiple opportunities for drug repurposing: Primary screen for control Hh wild type fibroblast cells (AID 1347106); note: nearly all actives have a fitted effect of over 55% in size
In short: as §3

[14] = qHTS of pediatric cancer cell lines to identify multiple opportunities for drug repurposing: Primary screen for Rh30 cells (AID 1347107); note: nearly all actives have a fitted effect of over 75% in size
In short: as §3

[15] = qHTS of pediatric cancer cell lines to identify multiple opportunities for drug repurposing: Primary screen for SK-N-MC cells (AID 1347093)
In short: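 Metabolically active cells were quantified by ATP-dependent luminescence (CellTiter-Glo, 15 min at room temperature) following 48 h treatment. Cells had been plated at 500-1,000 per well and settled for 5 h beforehand.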

[16] = qHTS of pediatric cancer cell lines to identify multiple opportunities for drug repurposing: Primary screen for NB-EBc1 cells (AID 1347095)
In short: as §2

[17] = qHTS of pediatric cancer cell lines to identify multiple opportunities for drug repurposing: Primary screen for OHS-50 cells (AID 1347103); note: nearly all actives have a fitted effect of over 40% in size
In short: as §4

[18] = qHTS of pediatric cancer cell lines to identify multiple opportunities for drug repurposing: Primary screen for SK-N-SH cells (AID 1347098); note: nearly all actives have a fitted effect of over 65% in size
In short: as §4

[19] = qHTS of pediatric cancer cell lines to identify multiple opportunities for drug repurposing: Primary screen for NB1643 cells (AID 1347099); note: nearly all actives have a fitted effect of over 50% in size
In short: as §2

Measured: Potency
Potency is the fitted concentration of half-maximal effect.

CC(C)(C)COc1ccc(-n2cc(C(=O)O)cn2)cc1C#N
inactive: [1] | [2] | [3] | [4] | [5] | [6] | [7] | [8] | [9] | [10] | [11] | [12] | [13] | [14]

CC=CC(=O)N(CC)c1ccccc1C
active: [5] 30.6 µM | [16] 14.8 µM
inactive: [1] | [2] | [3] | [15] | [7] | [10] | [17] | [12] | [13] | [14]

Cc1[nH]c(C=C2C(=O)Nc3ccc(S(=O)(=O)Cc4c(Cl)cccc4Cl)cc32)c(C)c1C(=O)N1CCC[C@H]1CN1CCCC1
active: [3] 0.0332 µM | [15] 18.7 µM | [5] 27.3 µM | [7] 18.7 µM | [8] 14.8 µM | [17] 30.6 µM | [11] 18.7 µM | [12] 23.5 µM
inactive: [1] | [2] | [16] | [13]

CC1(C)O[C@H]2C[C@@H]3[C@H]4CCC5=CC(=O)C=C[C@]5(C)[C@@]4(F)[C@@H](O)C[C@]3(C)[C@]2(C(=O)CO)O1
inactive: [1] | [2] | [6] | [7] | [18] | [10] | [11] | [12] | [13] | [14]
active: [4] 3.72 µM | [15] 8.33 µM | [5] 13.7 µM | [16] 2.35 µM | [19] 14.8 µM | [8] 7.43 µM

CCCCCCCCCCCC1=C(O)C(=O)C=C(O)C1=O
inactive: [1] | [6] | [13]
active: [2] 0.935 µM | [3] 0.0332 µM | [15] 0.0935 µM | [5] 0.0243 µM | [16] 0.469 µM | [7] 0.0372 µM | [8] 0.0166 µM | [9] 0.0432 µM | [17] 0.0193 µM | [12] 2.96 µM

C[C@]12CC[C@@H]3c4ccc(O)cc4C[C@@H](CCCCCCCCCS(=O)CCCC(F)(F)C(F)(F)F)[C@H]3[C@H]1CC[C@H]2O (some centres undefined)
inactive: [1] | [2] | [3] | [4] | [16] | [6] | [18] | [8] | [12] | [13]

CCc1ccc(OCc2ccccc2C(=O)Nc2ccc3nc(C)cc(N)c3c2)cc1
active: [1] 20.8 µM | [2] 11.8 µM | [3] 23.5 µM | [4] 2.96 µM | [5] 8.63 µM | [6] 7.43 µM | [7] 14.8 µM | [18] 12.1 µM | [19] 8.33 µM | [8] 8.33 µM | [9] 9.68 µM | [10] 8.33 µM | [17] 3.43 µM | [11] 5.9 µM | [12] 7.43 µM | [13] 9.35 µM | [14] 11.8 µM

CC(=Cc1ccccc1)C=C1SC(=S)N(CC(=O)O)C1=O
active: [18] 21.5 µM
inactive: [1] | [2] | [3] | [4] | [5] | [16] | [6] | [7] | [19] | [8] | [9] | [17] | [11] | [12] | [13] | [14]

Nc1ncnc2c1ncn2[C@@H]1O[C@@H](CO)[C@H](O)[C@H]1O
inactive: [1] | [2] | [3] | [15] | [5] | [16] | [18] | [19] | [8] | [9] | [17] | [11] | [12] | [13] | [14]

COc1ccc2cc(-c3nc(-c4ccc(S(C)=O)cc4)[nH]c3-c3ccncc3)ccc2c1 (centres undefined)
active: [3] 14.8 µM
inactive: [1] | [2] | [7] | [17] | [11] | [12] | [13]

Cc1ccccc1C(C(=O)NC1CCCCC1)N(C(=O)Cn1ccnc1C)c1cccc(F)c1 (centres undefined)
inactive: [1] | [2] | [3] | [4] | [5] | [6] | [18] | [8] | [9] | [10] | [12] | [13] | [14]

COc1cc2c(cc1OC)CN(CCc1ccc(NC(=O)c3cc(OC)c(OC)cc3NC(=O)c3cnc4ccccc4c3)cc1)CC2
inactive: [1] | [2] | [3] | [16] | [9] | [10] | [12] | [13] | [14]
active: [15] 10.5 µM | [18] 19.2 µM | [19] 14.8 µM

O=c1[nH]cnc2c1ncn2[C@H]1CC[C@@H](CO)O1
inactive: [1] | [2] | [5] | [16] | [6] | [7] | [8] | [9] | [10] | [17] | [11] | [12] | [13] | [14]
active: [4] 29.6 µM | [15] 9.35 µM

CC(=NNC(=S)N1CCC1)c1ccccn1
inactive: [6] | [7]
active: [1] 0.0415 µM | [3] 0.0209 µM | [4] 0.0037 µM | [15] 0.0013 µM | [5] 0.0054 µM | [16] 0.0166 µM | [19] 0.001 µM | [8] 0.935 µM | [9] 0.0014 µM | [11] 0.003 µM | [12] 0.0235 µM | [13] 0.166 µM

CC(=O)Oc1cc2c(s1)CCN(C(C(=O)C1CC1)c1ccccc1F)C2 (centres undefined)
inactive: [1] | [11] | [13] | [14]
active: [2] 1.48 µM | [5] 1.09 µM | [16] 3.72 µM | [9] 3.06 µM | [17] 1.37 µM

O=c1cc(-c2ccccc2)oc2cc(O)cc(O)c12
inactive: [1] | [2] | [4] | [15] | [16] | [6] | [7] | [9] | [10] | [17] | [11] | [12] | [13]

CC[C@@H]1C=C(C)C[C@H](C)C[C@H](OC)[C@H]2O[C@@](O)(C(=O)C(=O)N3CCCC[C@@H]3C(=O)O[C@H](C(C)=C[C@@H]3CC[C@H](Cl)[C@H](OC)C3)[C@H](C)[C@@H](O)CC1=O)[C@H](C)C[C@H]2OC
active: [15] 11.8 µM | [7] 9.35 µM | [8] 11.8 µM | [17] 8.63 µM
inactive: [1] | [2] | [6] | [18] | [12] | [13] | [14]

Cc1ccc(C(C)(O)c2nc3ccccc3s2)c(C)c1 (centres undefined)
inactive: [1] | [6] | [10] | [11] | [13]
active: [3] 3.32 µM | [4] 2.96 µM | [15] 1.87 µM | [5] 3.85 µM | [16] 1.32 µM | [8] 3.72 µM

O=C(O)c1ccc(-c2cc3cccnc3c(-c3ccc4nonc4c3)n2)cc1
inactive: [1] | [2] | [6] | [13] | [14]
active: [5] 24.3 µM | [8] 20.9 µM | [9] 27.3 µM | [17] 27.3 µM | [11] 26.4 µM

O=C(NCc1ccncc1)C12C[C@H]3C[C@@H](C1)CC(c1ccc(Cl)cc1)(C3)C2
inactive: [1] | [10] | [13]
active: [3] 20.9 µM | [4] 7.43 µM | [15] 0.526 µM | [16] 18.7 µM | [7] 11.8 µM | [17] 19.3 µM | [11] 10.5 µM

COCCOc1nc(-c2ccc(Cl)c(Cl)c2)n(-c2ccc(NC(=O)CCl)cc2)n1
inactive: [1] | [6] | [13]
active: [3] 16.6 µM | [4] 4.69 µM | [15] 4.69 µM | [16] 16.6 µM | [19] 16.6 µM | [8] 18.7 µM | [9] 5.44 µM | [17] 6.11 µM
